Measurements reported in PubChem BioAssay (EPA / NIEHS).
Inconclusive results are not listed. Calls of active or inactive are those of the source. The calls were made as follows, unless noted: active = hit-call score of the fitted dose curve at least 0.9, where 1 is the maximum; inconclusive = response in the unintended direction; inactive = score below 0.9.

Key:
[1] = TOX21_p53_BLA_p2_viability: Viability Assessment in the Tox21 HCT-116 p53 Agonism Beta-lactamase Assay, Phase 2 (AID 2283591);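 also: compound exposure lasted 16 h at 37 °C; actives lower the ATP signal meaning cytotoxicity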
Outline: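 HCT-116 p53-bla cells (4000/well) rested 5 h at 37C, then received compounds in DMSO (217-fold dilution) for 16 h at 37C, 5% CO2. After the CCF4 read, CellTiter-Glo was added; ATP luminescence was read after 30 min at room temperature.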

[2] = target: Cellular tumor antigen p53 (Homo sapiens) (UniProt P04637); experiment: TOX21_p53_BLA_p2_ratio: Tox21 HCT-116 p53 Agonism Beta-lactamase Assay, Ratio, Phase 2 (AID 2283592)
Outline: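 HCT116 cells carrying a p53-responsive beta-lactamase reporter were plated, incubated 5 h at 37C, then dosed with compounds in DMSO (217-fold dilution) for 16 h. CCF4-AM substrate was added for 2 h at room temperature; the 460/530 nm emission ratio gave gain-of-signal activity relative to DMSO.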

[3] = TOX21_p53_BLA_p3_viability: Viability Assessment in the Tox21 HCT-116 p53 Agonism Beta-lactamase Assay, Phase 3 (AID 2283593);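 also: cells exposed to compound for 16 h before reading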
Outline: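 HCT-116 cells (4000/well) rested 5 h at 37C, then got DMSO compounds by pin tool (217-fold dilution) for 16 h at 37C, 5% CO2. After the bla read, CellTiter-Glo was added and luminescence read at 30 min, room temperature.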

[4] = target: Cellular tumor antigen p53 (Homo sapiens) (UniProt P04637); experiment: TOX21_p53_BLA_p3_ratio: Tox21 HCT-116 p53 Agonism Beta-lactamase Assay, Ratio, Phase 3 (AID 2283596)
Outline: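 HCT116 p53-bla cells (4000/well) given compound in DMSO (217-fold dilution) after 5 h, incubated 16 h at 37C. CCF4-AM substrate 2 h at room temperature; 460/530 nm emission ratio, gain fitted against DMSO.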

[5] = TOX21_p53_BLA_p4_viability: Viability Assessment in the Tox21 HCT-116 p53 Agonism Beta-lactamase Assay, Phase 4 (AID 2283597);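 also: hits lower the luminescence signal meaning cytotoxicity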
Outline: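 HCT116 p53-bla cells (4000/well) rested 5 h at 37C, then received compounds in DMSO (217-fold dilution) for 16 h at 37C, 5% CO2. CellTiter-Glo was added after the CCF4-AM read, and luminescence was read after 30 min at room temperature.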

[6] = target: Cellular tumor antigen p53 (Homo sapiens) (UniProt P04637); experiment: TOX21_p53_BLA_p5_ratio: Tox21 HCT-116 p53 Agonism Beta-lactamase Assay, Ratio, Phase 5 (AID 2283599)
Outline: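 HCT-116 cells carrying a p53-inducible beta-lactamase reporter were seeded at 4000 cells/well and dosed after 5 h with compound in DMSO (217-fold dilution). After 16 h at 37C, CCF4-AM substrate was added for 2 h, and the 460/530 nm emission ratio was scored as gain-of-signal versus DMSO.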

[7] = TOX21_p53_BLA_p5_viability: Viability Assessment in the Tox21 HCT-116 p53 Agonism Beta-lactamase Assay, Phase 5 (AID 2283600)
Outline: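 Cells were plated at 4000/well, rested 5 h at 37C, then given compounds in DMSO (217-fold dilution) for 16 h at 37C, 5% CO2. Following the CCF4-AM beta-lactamase read, CellTiter-Glo was added and luminescence was read after 30 min at room temperature.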

[8] = target: Cellular tumor antigen p53 (Homo sapiens) (UniProt P04637); experiment: TOX21_p53_BLA_p4_ratio: Tox21 HCT-116 p53 Agonism Beta-lactamase Assay, Ratio, Phase 4 (AID 2283601)
Outline: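 HCT116 cells carrying an inducible beta-lactamase reporter were plated at 4000 cells/well, rested 5 h, then exposed to compounds in DMSO (217-fold dilution) for 16 h at 37C. CCF4-AM substrate was loaded 2 h at room temperature; 460/530 nm emission ratio scored gain-of-signal versus DMSO.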

[9] = tested on: Brachyury (BRA) Protein Expression, Deisenroth Lab, TBXT (gene 6862); experiment: CCTE_Deisenroth_DEVTOX-GLR_legacy_Bra: (Legacy) CCTE's DevTox GLR-Endo Assay Evaluation of Brachyury (BRA) Protein Expression, Deisenroth Lab (AID 2284329; active = hit-call score of the fitted dose curve at least 0.9, where 1 is the maximum; inactive = score below 0.9)
Outline: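 RUES2-GLR human pluripotent cells differentiated 48 h with two 24-h-interval chemical exposures (1 nM - 200 uM, 10 points); fixed, nuclear-stained, imaged. Bra+ cell percentage (intensity 5x BMAD above pluripotent control median) fitted relative to 0.2% DMSO.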

[10] = CCTE_Deisenroth_DEVTOX-GLR_legacy_CellCount: (Legacy) Viability Assessment in CCTE's DevTox GLR-Endo Assay, Deisenroth Lab (AID 2284331; active = hit-call score of the fitted dose curve at least 0.9, where 1 is the maximum; inactive = score below 0.9); settings: actives raise or lower the signal
Outline: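 Nuclei count by fluorescence high-content imaging (5 fields/well) after 48 h differentiation of RUES2-GLR cells. Two exposures, 24 h apart; 1 nM - 200 uM series; n=4. Bidirectional fit vs DMSO.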

[11] = tested on: SRY-box transcription factor 17 (SOX17) Protein Expression, Deisenroth Lab, SOX17 (gene 64321); experiment: CCTE_Deisenroth_DEVTOX-GLR_legacy_Sox17: (Legacy) CCTE's DevTox GLR-Endo Assay Evaluation of SRY-box transcription factor 17 (SOX17) Protein Expression, Deisenroth Lab (AID 2284341; active = hit-call score of the fitted dose curve at least 0.9, where 1 is the maximum; inactive = score below 0.9); settings: actives raise or lower the signal
Outline: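 RUES2-GLR human pluripotent cells, seeded 24 h, then differentiated 48 h in defined media with two chemical exposures 24 h apart (1 nM - 200 uM, 10 points). Sox17+ fraction from high-content fluorescence imaging; bidirectional fit versus 0.2% DMSO.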

[12] = tested on: SRY-box transcription factor 2 (SOX2) Protein Expression, Deisenroth Lab, SOX2 (gene 6657); experiment: CCTE_Deisenroth_DEVTOX-GLR_legacy_Sox2: (Legacy) CCTE's DevTox GLR-Endo Assay Evaluation of SRY-box transcription factor 2 (SOX2) Protein Expression, Deisenroth Lab (AID 2284346; active = hit-call score of the fitted dose curve at least 0.9, where 1 is the maximum; inactive = score below 0.9)
Outline: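 RUES2-GLR human pluripotent cells seeded 24 h, then differentiated 48 h in defined media with two chemical doses 24 h apart (10-point, 1 nM–200 uM). Fixed, nuclear-stained, imaged; % Sox2+ cells (>5x BMAD over endoderm control median), DMSO-subtracted, fitted upward.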

[13] = tested on: SRY-box transcription factor 2 (SOX2) Protein Expression, Deisenroth Lab, SOX2 (gene 6657); experiment: CCTE_Deisenroth_DEVTOX-GLR_Endo_SOX2: CCTE's DevTox GLR-Endo Assay Evaluation of SRY-box transcription factor 2 (SOX2) Protein Expression, Deisenroth Lab (AID 2284412)
Outline: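 RUES2-GLR human pluripotent cells were seeded 24 h, then differentiated 48 h with two chemical exposures 24 h apart. Cells were fixed, nuclei stained and imaged by high-content microscopy. Endpoint is %SOX2+ cells over cell count, minus 0.2% DMSO control; 10-point series 1 nM–200 uM.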

[14] = tested on: SRY-box transcription factor 17 (SOX17) Protein Expression, Deisenroth Lab, SOX17 (gene 64321); experiment: CCTE_Deisenroth_DEVTOX-GLR_Endo_SOX17: CCTE's DevTox GLR-Endo Assay Evaluation of SRY-box transcription factor 17 (SOX17) Protein Expression, Deisenroth Lab (AID 2284413; active = hit-call score of the fitted dose curve at least 0.9, where 1 is the maximum; inactive = score below 0.9)
Outline: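 Endpoint: % change in SOX17+ fraction (SOX17+ cells / cell count) vs 0.2% DMSO solvent control. RUES2-GLR reporter cells, 48 h endoderm differentiation, two doses at 24 h intervals, high-content fluorescence imaging, 5 fields/well.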

[15] = tested on: Brachyury (BRA) Protein Expression, TBXT (gene 6862); experiment: CCTE_Deisenroth_DEVTOX-GLR_Endo_BRA: CCTE's DevTox GLR-Endo Assay Evaluation of Brachyury (BRA) Protein Expression, Deisenroth Lab (AID 2284417; active = hit-call score of the fitted dose curve at least 0.9, where 1 is the maximum; inactive = score below 0.9)
Outline: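 RUES2-GLR human pluripotent cells, seeded 24 h, then differentiated 48 h in defined media with two chemical exposures 24 h apart (10-point series, 1 nM - 200 uM). Fixed, nuclear-stained, imaged; endpoint is percent BRA+ cells minus 0.2% DMSO control.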

[16] = CCTE_Deisenroth_DEVTOX-GLR_Endo_CellCount: Viability Assessment in CCTE's DevTox GLR-Endo Assay, Deisenroth Lab (AID 2284420; active = hit-call score of the fitted dose curve at least 0.9, where 1 is the maximum; inactive = score below 0.9)
Outline: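 RUES2-GLR human pluripotent cells seeded 24 h, then differentiated 48 h with two chemical exposures at 24 h intervals (10-point, 1 nM - 200 uM). Fixed, nuclear-stained, imaged; nuclei counts give % change in cell count versus 0.2% DMSO.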

[17] = tested on: SRY-box transcription factor 2 (SOX2) Protein Expression, Deisenroth Lab, SOX2 (gene 6657); experiment: CCTE_Deisenroth_DEVTOX-GLR_Pluri_SOX2: CCTE's DevTox GLR-Pluri Assay Evaluation of SRY-box transcription factor 2 (SOX2) Protein Expression, Deisenroth Lab (AID 2284428; active = hit-call score of the fitted dose curve at least 0.9, where 1 is the maximum; inactive = score below 0.9)
Outline: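 Human pluripotent RUES2-GLR cells were seeded 24 h, then differentiated 48 h in defined media with two chemical doses at 24-h intervals (10-point, 1 nM–200 uM). Nuclear-stained cells were imaged; SOX2+ cells/cell count gave percent change versus 0.2% DMSO control.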

[18] = tested on: Brachyury (BRA) Protein Expression, Deisenroth Lab, TBXT (gene 6862); experiment: CCTE_Deisenroth_DEVTOX-GLR_Pluri_BRA: CCTE's DevTox GLR-Pluri Assay Evaluation of Brachyury (BRA) Protein Expression, Deisenroth Lab (AID 2284429)
Outline: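 Human pluripotent RUES2-GLR cells, seeded 24 h, were differentiated 48 h in defined media with two chemical doses at 24-h intervals (10-point, 1 nM - 200 uM). Readout: percent BRA+ cells by fluorescent reporter imaging, minus 0.2% DMSO control.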

[19] = CCTE_Deisenroth_DEVTOX-GLR_Pluri_CellCount: Viability Assessment in CCTE's DevTox GLR-Pluri Assay Evaluation of Total Cell Counts, Deisenroth Lab (AID 2284430; active = hit-call score of the fitted dose curve at least 0.9, where 1 is the maximum; inactive = score below 0.9)
Outline: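 RUES2-GLR human pluripotent cells, seeded 24 h, then differentiated 48 h with two chemical exposures 24 h apart; 10-point series 1 nM - 200 uM. Fixed, nuclear-stained, imaged (5 fields/well); nuclei count as % change vs 0.2% DMSO.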

Cellular tumor antigen p53 (Homo sapiens), sequence (P04637 whole entry, looked up): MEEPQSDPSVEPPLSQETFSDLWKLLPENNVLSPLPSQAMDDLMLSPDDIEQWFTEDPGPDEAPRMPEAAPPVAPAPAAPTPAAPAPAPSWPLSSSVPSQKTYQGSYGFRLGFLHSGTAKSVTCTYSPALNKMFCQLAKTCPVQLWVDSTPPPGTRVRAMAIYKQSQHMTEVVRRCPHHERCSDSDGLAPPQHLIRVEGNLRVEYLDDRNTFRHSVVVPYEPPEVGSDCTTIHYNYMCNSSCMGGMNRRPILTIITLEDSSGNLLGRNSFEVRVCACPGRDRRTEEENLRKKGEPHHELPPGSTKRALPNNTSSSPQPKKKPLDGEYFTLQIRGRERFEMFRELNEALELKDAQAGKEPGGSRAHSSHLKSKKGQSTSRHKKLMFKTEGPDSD

| SMILES | outcome [1] | outcome [2] | outcome [3] | outcome [4] | AC50 [5] | outcome [6] | outcome [7] | outcome [8] | AC50 [9] | AC50 [10] | AC50 [11] | AC50 [12] | AC50 [13] | AC50 [14] | AC50 [15] | AC50 [16] | outcome [17] | outcome [18] | outcome [19] | outcome [5] |
| --- | --- | --- | --- | --- | --- | --- | --- | --- | --- | --- | --- | --- | --- | --- | --- | --- | --- | --- | --- | --- |
| COc1cc2ncnc(Nc3ccc(F)c(Cl)c3)c2cc1OCCCN1CCOCC1 | inactive | inactive | inactive | inactive | 40.7 µM (active) | inactive | inactive | inactive | 8.42 µM (active) | 6.58 µM (active) | 5.74 µM (active) | 5.86 µM (active) | 10.9 µM (active) | 5.78 µM (active) | 10.8 µM (active) | 6.57 µM (active) | inactive | inactive | inactive | – |
| COc1ccc2cc1Oc1cc3c(cc1OC)CC[N+](C)(C)[C@H]3Cc1ccc(cc1)Oc1c(OC)c(OC)cc3c1[C@@H](C2)[N+](C)(C)CC3 | inactive | inactive | inactive | inactive | – | inactive | – | inactive | – | – | – | – | – | – | – | – | – | – | – | inactive |
